Assay outcomes: PubChem, National Center for Advancing Translational Sciences (NCATS)
In the library only some 2.4% were active in any assay of this set; here they are far more common.
D2 PAM-1: Beta-Arrestin HTS for Positive Allosteric Modulators of the Human D2 Dopamine Receptor: Potentiators; D(2) dopamine receptor (Homo sapiens), P14416; DiscoveRx D2 beta-arrestin cells, luminescence, 90 min; 100% = 57 uM dopamine signal; potentiation, % (no concentration beside the values); 0.23% of 360,000 active; AID 624464, 2012; in the data active = potentiation above about 50%; inconclusive = mostly about 30% to 49%
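D2 cells co-treated with compound plus 50 nM dopamine (EC20) for 90 min at 37 deg C to detect potentiation. Beta-arrestin recruitment was read as enzyme-fragment luminescence after 1 h at ambient temperature. Full response was set by 57 uM dopamine.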
D2 PAM-2: HTS Assay for Positive Allosteric Modulators of the Human D2 Dopamine Receptor: Primary Screen for Potentiators; D(2) dopamine receptor (Homo sapiens), P14416; HEK293 T-REx D2, calcium flux, EC20 dopamine potentiation; potentiation, % at 10 µM; 0.34% of 340,000 active;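 active = potentiation over 3 SD above the plate norm, cut at about 30% in these data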; note: 0% is about no effect
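Calcium flux readout, no-wash dye, 1 read/s. Inducible HEK293 Trex D2 line, overnight 30 C. Compound alone 180 s (agonist flags), then EC20 dopamine, another 180 s to score potentiation.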
D2 ag-1: Beta-Arrestin HTS for Positive Allosteric Modulators of the Human D2 Dopamine Receptor: Agonists | DiscoveRx PathHunter D2 beta-arrestin, luminescence, 90 min; 100% = 57 uM dopamine signal | 0.084% of 360,000 active | activation, % (no concentration beside the values) | D(2) dopamine receptor (Homo sapiens), P14416 | AID 624465, 2012; in the data active = activation above about 40%; inconclusive = between about 15% and that limit
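DiscoveRx PathHunter D2 beta-arrestin cells (2,100/well) attached overnight, then compound-stimulated 90 min at 37 C in HBSS/10 mM HEPES/0.1% Tween-20 buffer; beta-galactosidase complementation read by luminescence after 1 h at ambient temperature. Dopamine 57 uM final (EC100) as control.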
D2 ag-2: HTS Assay for Allosteric Agonists of the Human D2 Dopamine Receptor: Primary Screen for Agonists; HEK293 T-REx D2 cells, calcium flux agonist mode; activation, % at 2 µM; 0.53% of 340,000 active; AID 485358, 2010;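 active = activation over 3 SD above normal in the single-dose calcium agonist read, cut at about 30% in these data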; note: 0% is about no effect
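In this primary screen, compounds producing a positive calcium signal within 180 s of addition to tetracycline-induced, force-coupled HEK293 Trex D2 cells are flagged; cells are dye-loaded with a no-wash calcium kit beforehand.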
D2 antagonist: HTS Assay for Allosteric Antagonists of the Human D2 Dopamine Receptor: Primary Screen for Antagonists; HEK293 TREx D2 cells, calcium flux, dopamine EC80; inhibition, % at 10 µM; D(2) dopamine receptor (Homo sapiens), P14416; AID 485344, 2010; 2% of 340,000 active; in the data active = inhibition above about 30%; inactive = below that, where a call was filed; note: 0% is about no effect
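HEK293 T-REx D2 cells, tet-induced, calcium dye no-wash. Cpd pintool add, 180 s kinetic, then EC80 DA, 180 s kinetic. Ca flux read.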
D3 ag: qHTS of D3 Dopamine Receptor Agonist: D3 Dopamine Receptor B-arrestin Agonist Confirmatory Assay | shares compounds with D2 ag-2 | DiscoveRx D3 beta-arrestin cells, luminescence, 90 min | 4% of 2,300 active | Potency, µM (doses to about 76.9 µM), without a hit: at the highest dose activation, hits mostly activators;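 note: potency is the fitted concentration of half-maximal effect; 100% = dopamine control response; nearly all actives have a fitted effect of over 70% in size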
Target sequence (P35462 whole entry, looked up): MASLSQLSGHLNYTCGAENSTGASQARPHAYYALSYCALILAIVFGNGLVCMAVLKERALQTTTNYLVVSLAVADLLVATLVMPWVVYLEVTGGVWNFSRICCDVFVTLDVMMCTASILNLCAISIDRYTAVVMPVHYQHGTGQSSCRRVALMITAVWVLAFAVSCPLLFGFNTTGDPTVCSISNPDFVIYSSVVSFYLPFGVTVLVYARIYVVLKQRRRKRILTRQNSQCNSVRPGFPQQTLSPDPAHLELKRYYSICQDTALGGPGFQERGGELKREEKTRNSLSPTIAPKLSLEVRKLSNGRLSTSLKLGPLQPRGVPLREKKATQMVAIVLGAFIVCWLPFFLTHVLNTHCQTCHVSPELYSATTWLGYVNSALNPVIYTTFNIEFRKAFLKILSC
D2 ag-3: qHTS of D3 Dopamine Receptor Agonist: D2 Dopamine Receptor B-arrestin Agonist Counterscreen; 5.9% of 2,300 active; shares compounds with D2 ag-2; DiscoveRx PathHunter D2 beta-arrestin, luminescence, 90 min; response scale: percent relative to full dopamine signal; AID 720507, 2013; Potency, µM (doses to about 76.9 µM), inactives show top-dose activation, hits mostly activators; note: potency is the fitted concentration of half-maximal effect; % of control where 0% means no effect; nearly all actives have a fitted effect of over 70% in size
Active calls of the source: *; ? = inconclusive; / = not tested or not shown; ! = not confirmed by another sample. Unless noted, calls come from the whole dose curve; as a rule, active = well fitted activation curve with a large enough effect; inconclusive = small, poorly fitted or top-dose-only effect; inactive = flat fitted curve, though single readings scatter.

SMILES	D2 PAM-1	D2 PAM-2	D2 ag-1	D2 ag-2	D2 antagonist	D3 ag	D2 ag-3
CC1(C(=O)NS(=O)(=O)c2ccc(C#N)cc2)CCN1C(=O)CCC1CCCC1 (stereo not given)	-9.7	/	-2.5	/	/	/	/
CCN1CCN(CCOc2cccc(Cl)c2Cl)CC1	-5.1	7.0	1.2	-2.8	-11.8	/	/
COc1ccc(CCNC(=O)c2cc(C3CC3)on2)cc1OC	-3.0	-1.0	-4.1	0.0	-4.2	-10.0%	0.3%
CCOc1ccc(NC(=O)c2c(C)oc3nc(C)nc(N4CCOCC4)c23)cc1	/	2.0	/	/	/	/	/
Cc1c(Cl)cccc1NC(=O)CSC(C)c1nc2ccccc2c(=O)[nH]1 (stereo not given)	-13.8	1.9	-3.3	-1.1	29.1	-13.5%	-3.8%
Cc1ccc(NC2=C(c3ccc(C(F)(F)F)cc3)C(=O)c3ccccc32)cc1C	/	0.3	/	-0.2	/	/	/
C/C(=N\NC(=O)Cc1c(F)cccc1Cl)c1cccnc1	1.9	-1.0	-0.4	0.5	-4.3	/	/
COc1ccc(-c2nc(CNC(=O)Nc3ccccc3)c(C)o2)c(OC)c1	/	6.8	/	0.3	/	/	/
Cc1cc(NC(=O)c2ccc3c(c2)OCO3)ccc1NC(=O)c1ccco1	0.9	-9.4	-2.6	-0.7	-11.4	/	/
O=C(c1ccco1)N1CCN(CC(O)COc2ccc3oc4ccccc4c3c2)CC1 (stereo not given)	8.6	-18.6	?	49.6*	39.9*	35.5µM*	50.1µM*
COc1ccc([N+](=O)[O-])cc1NC(=O)CCN1CCN(c2ccccc2)CC1	6.1	/	47.3*	/	/	?	?
CCC(CC)Nc1ccc(C(CC(N)=O)NC(=O)c2ccccc2)cc1[N+](=O)[O-] (stereo not given)	-8.0	-14.5	-4.0	-0.4	13.5	/	/
COc1ccc(CNC(=O)CSc2nc(SC)ns2)cc1	-3.6	-10.5	-2.7	-0.5	-6.0	-9.6%	-3.4%
COc1cccc(NC(=O)CN(C)C(=O)Cc2ccc3c(c2)OCCO3)c1	5.0	-7.0	4.2	-0.4	-3.8	-1.4%	-3.2%
O=C(COc1ccccc1[N+](=O)[O-])N(Cc1ccccc1)c1ccccn1	11.0	-30.2	?	52.5*	21.2	?	?
CCN(c1cccc(C)c1)S(=O)(=O)c1ccc2c(c1)CCN2C(C)=O	-35.8	-15.2	-0.7	-0.5	1.5	/	/
COc1ccc(N2CCN(CC(O)COc3ccc(F)cc3)CC2)cc1 (stereo not given)	-13.1	0.3	-0.5	-0.3	-12.7	/	/
O=C1C2CCCN2C(=O)N1CCCCN1CCN(c2ccccc2)CC1 (stereo not given)	3.5	-32.3	?	85.7*	61.9*	?	?
COc1ccc(NC(=O)Nc2nnc(N(C)C3CCCCC3)s2)c(OC)c1	/	3.9	/	-0.6	/	/	/
Cc1ccc(O)c(NC(=O)CSc2n[nH]c(C)c2[N+](=O)[O-])c1	6.3	/	13.8	/	/	/	/
COc1cc(CN2CCN(CCCc3ccccc3)CC2CCO)cc(OC)c1 (stereo not given)	-22.8	-27.2	5.3	63.0*	65.3*	-0.4%	5.1%
Cc1ccccc1OCC(=O)Nc1ccc2[nH]c(=O)sc2c1	/	-10.2	/	0.1	/	/	/
O=S(=O)(c1ccc(NC(=S)N/N=C/c2c3ccccc3cc3ccccc23)cc1)N1CCOCC1	-11.5	8.1	2.0	-0.1	24.0	28.9%	12.5%
Cc1cc(OCc2cc(C(=O)NC3CCC3)no2)cc(C)c1Cl	-1.7	-1.8	2.1	0.3	43.0*	6.2%	6.6%
CCn1c(=O)cc(OCC(=O)NCCCN2CCC(C)CC2)c2ccccc21	-26.7	-16.3	-3.1	/	/	/	/
SMILES	D2 PAM-1	D2 PAM-2	D2 ag-1	D2 ag-2	D2 antagonist	D3 ag	D2 ag-3
Cc1ccc(NC(=O)C(C)OC(=O)Cn2cnc3ccccc3c2=O)cc1 (stereo not given)	16.7	1.2	-1.1	-0.3	7.2	/	/
Cn1ccc2c(OCC(=O)NCc3ccccc3Cl)cccc2c1=O	/	12.3	/	0.0	/	/	/
CCOc1ccc(C(=O)Nc2nnc(C)s2)cc1OCC	-6.0	-7.3	-0.9	0.3	5.9	/	/
O=C(CSc1ncn[nH]1)N1N=C2/C(=C/c3ccccc3)CCCC2C1c1ccccc1 (stereo not given)	9.4	-13.6	11.7	41.3*	33.3*	6.3%	?
COc1ccccc1NC(=O)CN1CCN(C(=O)c2ccco2)CC1	-20.9	/	6.8	/	/	?	12.9%
COc1cc(S(=O)(=O)NCc2ccc3c(c2)OCO3)c(OC)cc1C	-6.3	1.5	-1.4	0.0	-8.4	/	/
CCCCN(C)CCCNC(=O)CC1Oc2ccccc2NC1=O (stereo not given)	25.6	-24.7	1.3	85.2*	62.5*	?	?
COc1cccc(CN2CCC(C(=O)N3CCN(c4ccccc4F)CC3)CC2)c1OC	-8.2	8.6	3.5	26.8	-13.6	1.8%	7.9%
Cc1cccc(C)c1NC(=O)COC(=O)/C=C/c1ccc(S(=O)(=O)N2CCOCC2)cc1	0.2	/	-0.8	/	/	/	/
CC(C)c1cnc2c(c1SCC(=O)N1CCCCC1)c(=O)n(C)c(=O)n2C	/	-8.3	/	-0.5	/	/	/
CC1(C)CC[C@]2(CO)CC[C@]3(C)C(=CCC4[C@@]5(C)CC[C@H](O)[C@@](C)(CO)C5CC[C@]43C)[C@@H]2C1 (stereo not given in full)	-17.3	/	-2.7	/	/	/	/
C=CC[n+]1c(-c2ccc(Cl)cc2Cl)csc1Nc1c(C)n(C)n(-c2ccccc2)c1=O	-28.2	-16.0	-7.5	56.6*	48.9*	-47.9%	-10.4%
Cc1ccc(C)c(NS(=O)(=O)c2ccc(OCC(=O)N3CCCC3)cc2)c1	-1.9	-4.9	0.4	-0.2	8.1	/	/
COc1ccc(CNc2ncnc(N)n2)cc1	4.0	-6.3	-1.1	1.3	13.5	/	/
CCCCN1C(=O)c2ccc(C(=O)N(C)CC(=O)Nc3ccc(OCC)c(OCC)c3)cc2C1=O	-12.7	/	-4.8	/	/	/	/
OCCC1CN(CCCc2ccccc2)CCN1Cc1ccccc1 (stereo not given)	-12.4	-28.6	-1.3	57.3*	40.2*	-2.0%	1.0%
